This is an account of results in PubChem BioAssay AID2029 (NMMLSC, 2009).

Where “and” joins values, the source holds several entries; their conditions need not be identical. Identical values can stand only once. Out of some 320,000 compounds screened, about 210 (0.066%) were called active. Many of the other results were omitted from the sample, so actives are more common in it than they were. A number with no mark means an inactive call.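 Rule for the calls: active = GFP response relative to DMSO above a set limit, near the screen mean plus 3 SD (cut at about 150% in these data); inconclusive = Fewer than 70 cells measured for a yeast strain; inactive = the rest.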

The nature of this assay: TOR pathway RTG branch CIT2 reporter changes – S. cerevisiae, GFP fusion, multiplex flow cytometry, MLPCN library, primary screen (AID 2029).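 Note: ratio of well median GFP fluorescence to mean of DMSO wells on the plate.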 As to conditions: S. cerevisiae CIT2-GFP strain, 3 h, at 10 µM, active compounds read high, 100 means same as DMSO wells.
As for `CCn1c(=O)c([N+](=O)[O-])c(NCc2ccc3c(c2)OCO3)c2ccccc21`, the GFP response vs DMSO is 88.2%. The figure for `Cc1ccc(CNC(=O)C(=O)c2cn(CC(=O)N3CCCC3)c3ccccc23)cc1` is 104%; for `O=c1/c(=C/c2ccc(CNS(=O)(=O)c3ccccc3)o2)sc2n1CCN=2` it is 107%. The figure for `COc1ccccc1CCCNC(=O)C1CCC(=O)N(CCN2CCOCC2)C1` (stereo not given) is 94.1%; for `CC(C)(C)OC(=O)NCCCCCNC(=O)c1[nH]cnc1C(=O)Nc1nccs1` it is 104%. The figure for `O=C(c1cc(COc2c(F)cccc2F)on1)N1CCSCC1` is 99.2%; for `CC(C)NC(=O)C(c1ccc(F)cc1)N(C(=O)CCC(=O)Nc1ccccn1)c1ccccc1F` (stereo not given) it is 88.4%; for `Oc1cccc2ccc(/C=C/c3ccc(Br)s3)nc12` it is 98.5%.

For the molecule `CC1(C)CC(CNCCC(c2ccc(F)cc2)c2ccco2)CCO1` (stereo not given), the GFP response vs DMSO was 109%. The figure for `Cc1nc(-c2ccc(F)cc2)c(CC(=O)Nc2cc(S(=O)(=O)N3CCCCC3)ccc2C)s1` is 99.9%. The figure for `CCOC(=O)Cn1c(=O)oc2cc(S(=O)(=O)N(C)Cc3ccco3)ccc21` is 96.1%. The figure for `CC1CCN(C(=S)c2cccc([N+](=O)[O-])c2)CC1` is 102%. With `Cc1cccc(CN2CCC(n3nccc3NC(=O)c3ccccc3C)CC2)n1`, the GFP response vs DMSO was 107%. The figure for `CC[n+]1cc(C)ccc1/C=C/c1ccc(N(C)C)cc1` is 158% (active). The figure for `CCc1ccc(S(=O)(=O)N/N=C\c2ccc([N+](=O)[O-])o2)cc1` is 91.7%; for `CCSC1=NCCN1S(=O)(=O)c1ccc(F)cc1` it is 151% (active). The figure for `CO[C@H]1[C@@H]2C=CO[C@@H](O[C@H]3O[C@@H](CO)[C@H](O)[C@@H](O)[C@@H]3O)[C@@H]2[C@@]2(CO)O[C@@H]12` is 109%; for `CCOC(=O)c1c(CN(C)C)n(-c2ccccc2)c2cc(Br)c(O)cc12` it is 101%. Regarding `CCn1c(/C=C/Nc2ccccc2)[n+](CC)c2ccc(C(=O)OCC(F)(F)F)cc21`, the GFP response vs DMSO is 97.8%. The figure for `COc1ccccc1N(CC(=O)NC1CCCC1)C(=O)C1(C)CC(=O)N=C2C=CC(C)=CN21` (stereo not given) is 104%; for `O=c1[nH]c(CN2CCN(S(=O)(=O)c3ccc4c(c3)OCCO4)CC2)nc2sc3c(c12)CCCC3` it is 101%.

With `CC(=O)NC1C(Oc2ccc(C=O)cc2)OC(COC(C)=O)C(OC(C)=O)C1OC(C)=O` (stereo not given), the GFP response vs DMSO was 102%. The figure for `CCCc1nn(C)c2c(=O)[nH]c(-c3cc(S(N)(=O)=O)ccc3OCC)nc12` is 96%; for `CN(CC(=O)Nc1ccc(C(N)=O)cc1)S(=O)(=O)c1ccc2c(c1)OCCO2` it is 110%; for `Cc1ccccc1NC(=O)N1CCCC1C(=O)NCc1ccccc1` (stereo not given) it is 113%. The figure for `CCOC(=O)/C=c1\s/c(=C\c2ccc(C#N)cc2)c(=O)n1CC(=O)Nc1cccc(C)c1C` is 97.6%.

As to `CN(C)S(=O)(=O)c1cccc(NC(=O)COc2ccc3ccccc3c2)c1`, the GFP response vs DMSO is 90.9%. For `CC(C)c1ccc2c(c1)c(SC(C)(C)C)c(CC(C)(C)C(=O)O)n2Cc1ccc(Cl)cc1`, the GFP response vs DMSO is 112% and 88.8%. On to `CCCN(C(=O)CSc1nnc(N)s1)c1c(N)n(Cc2ccccc2)c(=O)[nH]c1=O`, for which the GFP response vs DMSO is 102%. The figure for `COc1ccccc1C(=O)NCCC(=O)NC1=NCCS1` is 105%. Consider `COc1ccc(C(=O)N2CCCCC2C(=O)Nc2ccc(-n3nc(C)cc3C)cc2)o1` (stereo not given), for which the GFP response vs DMSO was 109%.

As for `C/C(CCC(=O)OC[C@H]1O[C@H](C#Cc2ccccc2)C=C[C@@H]1Oc1ccc(C)cc1)=N\OC[C@@H](O)[C@H]1O[C@@H]2OC(C)(C)O[C@@H]2[C@H]1O`, the GFP response vs DMSO was 109%. The figure for `Cc1noc(C)c1CSc1nc2cc(S(=O)(=O)N3CCOCC3)ccc2o1` is 111%. The figure for `CC1(C)CC(=O)C=C(N2CCOCC2)C1` is 93.2%; for `COc1ccccc1NC(=O)C[n+]1ccccc1` it is 120%. The figure for `CCN(CC(=O)Nc1c(F)cccc1F)C(=O)CN1c2cccc3cccc(c23)S1(=O)=O` is 104%; for `Cc1ccc(-c2nc(CS(=O)(=O)CC(=O)NCc3ccc4c(c3)OCO4)c(C)o2)cc1` it is 94.3%. For `O=C(N/C(=C\c1ccc(O)cc1)C(=O)N1CCCCC1)c1ccccc1`, the GFP response vs DMSO is 108%. The figure for `CN(c1ccccc1)c1ccc(/C=c2\s/c(=C(/C#N)C(=O)C(C)(C)C)n(Cc3ccco3)c2=O)cc1` is 352% (active); for `O=C(NCC(=O)N1CCCCCCC1)c1ccccc1Cl` it is 106%. The figure for `COc1ccc(-c2cc(=O)oc3cc(OCC(=O)N[C@@H](Cc4c[nH]c5ccccc45)C(=O)O)ccc23)cc1` is 110%. The figure for `COc1ccc(NC(=O)CC(NC(C)c2ccccc2)C(=O)O)cc1` (stereo not given) is 101%; for `Cn1ccc(NC(=O)Nc2ccc(Cl)cc2)n1` it is 95.9%; for `COc1ccc(C(=O)NC2CC2)cc1OC1CCN(Cc2ccc(SC)cc2)CC1` it is 114%.

Regarding `CCc1ccc(Oc2coc3cc(O)ccc3c2=O)cc1`, the GFP response vs DMSO is 94.9%.
